PubChem BioAssay
Activity calls are given as the source filed them.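 The calls were made as follows, unless noted: active = inhibition above 20% together with a positive visual image hit; inconclusive = visual image hit but inhibition not above 20%; inactive = no visual image hit.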

Assays:
[1] = inhibitors of TNFa-induced NFkB p65 translocation, primary screen, imaging, HUVEC, MLSMR starter and 10KST1 sets (AID 438); details: HUVEC TNFa-induced p65 nuclear translocation; cell count: measured here: nuclei count (cytotoxicity indicator), at 2.08 µM; inhibition: at 2 µM, stronger effect = higher value, 0% TNFa-plus-vehicle, 100% no-TNFa wells;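 also: compound added about 3h40 before a 20 min TNFalpha stimulation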;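 as to inhibition: signal is the nuclear over cytoplasmic p65 intensity ratio per well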
[2] = inhibitors of mutant huntingtin aggregation, primary screen, imaging, exon1htt(103Q)mCFP cells, high-content imaging (AID 483;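 active = visual image review flags a hit and inhibition of aggregation exceeds 20%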;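 also: compound exposure lasted 3 days before fixation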;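 as to nuclei count: percent of the per-plate median nuclei count of sample wells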); details: exon1htt(103Q)mCFP cell line, aggregate imaging, at 2 µM; inhibition of aggregation: stronger effect = higher value; nuclei count: measured here: cell count, toxicity
[3] = inhibitors of E-selectin induction by TNFa, primary screen, imaging, HUVEC, immunofluorescence, MLSMR starter and 10KST1 sets (AID 487;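 active = visually confirmed hit in the image check and inhibition above 20%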;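 as to inhibition: signal is fraction of cell area covered by stained E-selectin grains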;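 as to nuclei count: 100% = median nuclei count of all wells on the same plate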); details: HUVEC TNFalpha-induced E-selectin immunofluorescence imaging, at 2 µM; inhibition: stronger effect = higher value; nuclei count: measured here: cell number, toxicity
[4] = molecular target: Voltage-gated potassium channel subunit beta-2 (Rattus norvegicus) (UniProt P62483); assay: KvBeta enzyme negative modulators, primary screen, biochemical, NADPH fluorescence (AID 622;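 active = fluorescence slope higher than the sample average by over 3 SD, cut at about -0.22 in these data, passing the limit was not always enough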;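 also: slope of raw intensity against log time taken from 70 to 1610 s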); details: recombinant KvBeta, 4-cyanobenzaldehyde reduction, at 10 µM, stronger effect = higher value
Voltage-gated potassium channel subunit beta-2 (Rattus norvegicus), sequence (P62483 whole entry, looked up): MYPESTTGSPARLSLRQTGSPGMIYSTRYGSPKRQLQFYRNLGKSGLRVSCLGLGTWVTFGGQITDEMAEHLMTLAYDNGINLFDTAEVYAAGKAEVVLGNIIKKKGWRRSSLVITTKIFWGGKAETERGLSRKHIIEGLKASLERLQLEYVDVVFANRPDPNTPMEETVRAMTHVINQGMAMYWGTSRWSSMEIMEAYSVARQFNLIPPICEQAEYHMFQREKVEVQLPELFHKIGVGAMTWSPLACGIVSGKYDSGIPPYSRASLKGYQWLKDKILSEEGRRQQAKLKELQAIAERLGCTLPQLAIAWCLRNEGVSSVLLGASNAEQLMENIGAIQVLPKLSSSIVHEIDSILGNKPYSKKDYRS

[5] = molecular target: Voltage-gated potassium channel subunit beta-2 (Rattus norvegicus) (UniProt P62483); assay: KvBeta positive modulators, primary screen, biochemical, NADPH fluorescence (AID 623;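 active = NADPH fluorescence slope more negative than the mean of all samples by about 3 SD, 99.7% confidence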;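 also: fluorescence intensity change per second fitted from 20 to 320 s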); details: Recombinant KvBeta, NADPH fluorescence decrease slope, 10 min; at 10 µM; stronger effect = lower value
[6] = molecular target: Alpha-2C adrenergic receptor (Homo sapiens) (UniProt P18825); assay: modulators of alpha2C/GIRK thallium flux, primary screen, cell-based, HEK293 alpha2C/GIRK1/2 (AID 624;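 active = fluorescence slope after compound addition differing from the mean of all screened samples at 99.7% confidence, in either direction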;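 also: slope of fluorescence ratio to pre-addition baseline per second over 15 to 24 s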); details: thallium flux BTC fluorescence, at 10 µM, actives lie on both sides
Alpha-2C adrenergic receptor (Homo sapiens), sequence (P18825 whole entry, looked up): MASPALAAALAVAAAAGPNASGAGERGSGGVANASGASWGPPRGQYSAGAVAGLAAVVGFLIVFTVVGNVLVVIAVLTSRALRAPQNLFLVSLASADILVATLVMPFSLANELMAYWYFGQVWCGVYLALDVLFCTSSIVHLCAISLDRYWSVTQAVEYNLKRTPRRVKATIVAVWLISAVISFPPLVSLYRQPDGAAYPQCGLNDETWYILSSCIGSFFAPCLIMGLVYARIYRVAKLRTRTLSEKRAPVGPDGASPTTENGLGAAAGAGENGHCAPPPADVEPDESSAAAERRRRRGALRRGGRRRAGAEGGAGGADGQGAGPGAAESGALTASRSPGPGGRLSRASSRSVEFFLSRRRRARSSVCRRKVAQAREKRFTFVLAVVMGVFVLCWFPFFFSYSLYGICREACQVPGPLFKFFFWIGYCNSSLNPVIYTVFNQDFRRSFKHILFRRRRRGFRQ

[7] = inhibitors of Sendai virus-induced IRF3 signaling, primary screen, TLR/RLR signaling modifier project, cell-based, Sendai virus stimulus, luciferase, 10K MLSCN set (AID 602276;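 active = inhibition at or above 50% at 10 µM; inactive = inhibition below 50%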;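 also: firefly luciferase from ISG56 promoter only with Renilla not read in this screen; 0% = Sendai virus plus DMSO and 100% = medium plus DMSO without virus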); details: HEK293 RL24 IRF3 luciferase reporter, at 10 µM, stronger effect = higher value
[8] = inhibitors of poly I:C-induced TLR3 signaling, primary screen, cell-based, poly I:C stimulus, luciferase, 10K MLSCN set (AID 602277;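 active = inhibition of the reporter signal at or above 50%; inactive = inhibition below 50%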); details: HEK293-TLR3 RL24 IRF3 luciferase reporter, at 10 µM, stronger effect = higher value

SMILES	cell count [1]	inhibition [1]	inhibition of aggregation [2]	nuclei count [2] [%]	inhibition [3]	nuclei count [3] [%]	fluorescence slope [4]	NADPH fluorescence slope [5]	slope [6]	inhibition [7]	inhibition [8]
CN=Cc1cc(-c2ccccc2)sc1O	330	-2% (inactive)	-19.3% (inactive)	126	-90.3% (inactive)	114	-0.574 (inactive)	-1.5e-05 (inactive)	0.00861 (inactive)	-23.3% (inactive)	-118% (inactive)
COc1cc2c(C)nc(C)c(C#N)c2cc1OC	709	-23.3% (inactive)	-17.8% (inactive)	85.6	-12.4% (inactive)	124	-0.481 (inactive)	-4.4e-05 (inactive)	0.00598 (inactive)	2.98% (inactive)	2.54% (inactive)
Cc1ccc(NC(=O)c2ccco2)c(NC(=O)c2cccs2)c1	684	4.8% (inactive)	9.4% (inactive)	103	-119% (inactive)	111	-0.375 (inactive)	2e-06 (inactive)	0.00493 (inactive)	14.6% (inactive)	16.5% (inactive)
CCOC(=O)C(NC(=O)OC(C)C)(Nc1nccs1)C(F)(F)F (centres undefined)	636	10.6% (inactive)	-13.3% (inactive)	98.7	22.7% (inactive)	108	-0.608 (inactive)	-5.2e-07 (inactive)	0.00583 (inactive)	8.51% (inactive)	27.8% (inactive)
CC1CN(C(=O)CSc2nnc(-c3ccc(Cl)cc3)n2C)CC(C)O1 (centres undefined)	345	1.1% (inactive)	-13.2% (inactive)	91.5	-122% (inactive)	124	-0.275 (inactive)	-3.8e-05 (inactive)	0.00669 (inactive)	-5.39% (inactive)	-17.3% (inactive)
CCOC(=O)Nc1ccc(NS(=O)(=O)c2ccc(C)cc2)cc1	342	-0.8% (inactive)	-13.3% (inactive)	114	-108% (inactive)	134	-0.507 (inactive)	8.9e-06 (inactive)	0.00595 (inactive)	1.72% (inactive)	9.39% (inactive)
O=C(CCSc1nc(-c2ccco2)cc(C(F)(F)F)n1)Nc1ccc2c(c1)OCO2	429	1.8% (inactive)	30.3% (inactive)	95.1	-52.9% (inactive)	161	-0.386 (inactive)	2.5e-05 (inactive)	0.00312 (inactive)	-4.65% (inactive)	-14.1% (inactive)
CCOC(=O)COc1ccc(C2NC(C(=O)O)CS2)cc1 (centres undefined)	367	-9.6% (inactive)	9.8% (inactive)	55.1	-4.8% (inactive)	97.6	-0.381 (inactive)	-1.3e-05 (inactive)	0.00376 (inactive)	12.5% (inactive)	13% (inactive)
CCc1cc(=O)n2[nH]c(C)c(-c3ccccc3OC)c2n1	595	2.8% (inactive)	42.7% (inactive)	64.6	-38.4% (inactive)	96.2	-0.592 (inactive)	-2.9e-05 (inactive)	0.00657 (inactive)	4.14% (inactive)	16.3% (inactive)
CCCCOc1ccc(-c2ncc(Cl)cn2)cc1	469	3% (inactive)	13.9% (inactive)	98.8	-10% (inactive)	115	-0.434 (inactive)	-6.7e-06 (inactive)	0.00373 (inactive)	-30% (inactive)	-146% (inactive)
CCn1cc(C(=O)NCC2CCCO2)c(=O)c2cc(S(=O)(=O)N(C)C3CCCCC3)ccc21 (centres undefined)	528	3.7% (inactive)	-8.9% (inactive)	99.3	-60.9% (inactive)	97.9	-0.629 (inactive)	-3.4e-05 (inactive)	0.00653 (inactive)	16.7% (inactive)	33.2% (inactive)
COc1ccc(C(CC(=O)O)NC(=O)c2ccccc2)cc1OC (centres undefined)	317	-1.6% (inactive)	-6.3% (inactive)	116	-9% (inactive)	106	-0.311 (inactive)	1e-05 (inactive)	0.00391 (inactive)	9.8% (inactive)	28.8% (inactive)
Cc1ccc(-c2cc(C(=O)Nc3cc(C)on3)c3ccccc3n2)c(C)c1	688	1.1% (inactive)	11.6% (inactive)	111	-17.5% (inactive)	115	-0.543 (inactive)	-4.3e-05 (inactive)	0.00596 (inactive)	10.5% (inactive)	38.8% (inactive)
CCOc1ccc(N2CC(C(=O)NCCc3ccc(OC)c(OC)c3)CC2=O)cc1 (centres undefined)	458	-3.8% (inactive)	-9.6% (inactive)	112	-59.3% (inactive)	163	-0.456 (inactive)	-3.5e-05 (inactive)	0.00548 (inactive)	20.4% (inactive)	25.1% (inactive)
